In experiment [1] the target is Platelet-derived growth factor receptor beta (Homo sapiens) (UniProt P09619). The settings on record: at 1 µM.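 Note: each value is a mean percent inhibition.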
For experiment [2], the target named is Tyrosine-protein kinase FRK (Homo sapiens) (UniProt P42685). The settings on record: at 0.1 µM.
Experiment [3] shares this target. The note with it: at 1 µM.
In experiment [4] the target is Protein-tyrosine kinase 2-beta (Homo sapiens) (UniProt Q14289). The note with it: at 0.1 µM.
Sequence of Protein-tyrosine kinase 2-beta (Homo sapiens) (Q14289 whole entry, looked up): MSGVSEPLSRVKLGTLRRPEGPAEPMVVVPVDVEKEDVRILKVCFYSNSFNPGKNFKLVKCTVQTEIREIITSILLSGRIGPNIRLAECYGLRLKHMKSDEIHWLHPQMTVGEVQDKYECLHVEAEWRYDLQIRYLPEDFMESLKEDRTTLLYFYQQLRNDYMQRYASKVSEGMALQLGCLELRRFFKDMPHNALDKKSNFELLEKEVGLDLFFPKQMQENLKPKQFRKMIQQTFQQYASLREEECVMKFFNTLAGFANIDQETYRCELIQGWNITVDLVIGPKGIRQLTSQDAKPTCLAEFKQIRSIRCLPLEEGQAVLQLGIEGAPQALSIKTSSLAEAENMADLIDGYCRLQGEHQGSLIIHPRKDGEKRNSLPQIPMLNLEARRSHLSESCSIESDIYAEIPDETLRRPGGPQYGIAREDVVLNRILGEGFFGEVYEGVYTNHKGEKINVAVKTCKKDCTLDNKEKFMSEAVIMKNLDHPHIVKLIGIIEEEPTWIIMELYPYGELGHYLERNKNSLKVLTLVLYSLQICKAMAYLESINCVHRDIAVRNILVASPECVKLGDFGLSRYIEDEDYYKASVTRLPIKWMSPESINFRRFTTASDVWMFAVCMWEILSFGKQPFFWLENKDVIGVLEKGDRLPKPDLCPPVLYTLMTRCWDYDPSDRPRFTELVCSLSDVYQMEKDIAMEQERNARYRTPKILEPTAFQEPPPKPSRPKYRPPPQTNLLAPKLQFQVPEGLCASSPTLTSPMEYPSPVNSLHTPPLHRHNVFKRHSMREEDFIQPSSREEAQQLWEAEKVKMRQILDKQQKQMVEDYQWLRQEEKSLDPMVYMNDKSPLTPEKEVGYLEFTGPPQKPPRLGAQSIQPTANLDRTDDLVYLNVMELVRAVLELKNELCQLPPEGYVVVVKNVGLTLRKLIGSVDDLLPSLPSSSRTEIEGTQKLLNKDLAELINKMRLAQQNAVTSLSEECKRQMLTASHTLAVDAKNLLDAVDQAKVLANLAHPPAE
Experiment [5] shares this target. The settings on record: at 1 µM.
Experiment [6] deals with Proto-oncogene tyrosine-protein kinase receptor Ret (Homo sapiens) (UniProt P07949). The note with it: at 0.1 µM.
Sequence of Proto-oncogene tyrosine-protein kinase receptor Ret (Homo sapiens) (P07949 whole entry): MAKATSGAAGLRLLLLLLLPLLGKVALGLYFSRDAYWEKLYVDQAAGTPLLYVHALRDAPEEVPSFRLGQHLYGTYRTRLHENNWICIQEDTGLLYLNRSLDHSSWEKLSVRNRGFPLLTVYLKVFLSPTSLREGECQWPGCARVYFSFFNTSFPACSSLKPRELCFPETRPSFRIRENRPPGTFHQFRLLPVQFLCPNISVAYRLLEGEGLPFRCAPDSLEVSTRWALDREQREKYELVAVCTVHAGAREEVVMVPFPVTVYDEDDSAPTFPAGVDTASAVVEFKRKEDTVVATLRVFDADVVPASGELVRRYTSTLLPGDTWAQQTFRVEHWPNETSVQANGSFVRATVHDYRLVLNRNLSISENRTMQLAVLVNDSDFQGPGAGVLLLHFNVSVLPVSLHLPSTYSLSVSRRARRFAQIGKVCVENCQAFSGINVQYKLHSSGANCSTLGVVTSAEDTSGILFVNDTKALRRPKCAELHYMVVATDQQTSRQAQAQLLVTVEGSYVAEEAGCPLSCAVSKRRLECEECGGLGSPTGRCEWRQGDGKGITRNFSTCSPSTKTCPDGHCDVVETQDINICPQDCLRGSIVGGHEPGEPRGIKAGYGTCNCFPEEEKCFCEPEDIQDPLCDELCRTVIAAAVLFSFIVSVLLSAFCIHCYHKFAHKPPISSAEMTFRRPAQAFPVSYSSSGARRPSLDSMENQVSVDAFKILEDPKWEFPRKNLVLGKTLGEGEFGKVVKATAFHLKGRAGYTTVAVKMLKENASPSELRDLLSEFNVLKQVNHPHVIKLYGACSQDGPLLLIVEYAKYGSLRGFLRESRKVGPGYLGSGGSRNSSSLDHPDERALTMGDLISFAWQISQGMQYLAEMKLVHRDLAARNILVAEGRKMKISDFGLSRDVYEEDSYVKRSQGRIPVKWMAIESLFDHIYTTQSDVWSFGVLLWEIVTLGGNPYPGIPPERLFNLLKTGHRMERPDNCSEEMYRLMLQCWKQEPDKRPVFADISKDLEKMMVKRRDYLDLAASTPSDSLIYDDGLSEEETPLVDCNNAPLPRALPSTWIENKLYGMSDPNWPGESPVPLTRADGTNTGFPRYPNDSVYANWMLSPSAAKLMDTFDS
Experiment [7] has the same target. The note with it: at 1 µM.
Experiment [8] relates to Proto-oncogene tyrosine-protein kinase receptor Ret (Homo sapiens), P07949 [V804L]. The note with it: at 0.1 µM.
Sequence of Proto-oncogene tyrosine-protein kinase receptor Ret (Homo sapiens), P07949 [V804L] (P07949 whole entry V804L): as the sequence (P07949 whole entry) above, with V804L counted along it
The test system is the same in experiment [9]. The note with it: at 1 µM.
Experiment [10] deals with Proto-oncogene tyrosine-protein kinase receptor Ret (Homo sapiens), P07949 [Y791F]. The note with it: at 0.1 µM.
Sequence of Proto-oncogene tyrosine-protein kinase receptor Ret (Homo sapiens), P07949 [Y791F] (P07949 whole entry Y791F): as the sequence (P07949 whole entry) above, with Y791F counted along it

Sequence of Platelet-derived growth factor receptor beta (Homo sapiens) (P09619 whole entry): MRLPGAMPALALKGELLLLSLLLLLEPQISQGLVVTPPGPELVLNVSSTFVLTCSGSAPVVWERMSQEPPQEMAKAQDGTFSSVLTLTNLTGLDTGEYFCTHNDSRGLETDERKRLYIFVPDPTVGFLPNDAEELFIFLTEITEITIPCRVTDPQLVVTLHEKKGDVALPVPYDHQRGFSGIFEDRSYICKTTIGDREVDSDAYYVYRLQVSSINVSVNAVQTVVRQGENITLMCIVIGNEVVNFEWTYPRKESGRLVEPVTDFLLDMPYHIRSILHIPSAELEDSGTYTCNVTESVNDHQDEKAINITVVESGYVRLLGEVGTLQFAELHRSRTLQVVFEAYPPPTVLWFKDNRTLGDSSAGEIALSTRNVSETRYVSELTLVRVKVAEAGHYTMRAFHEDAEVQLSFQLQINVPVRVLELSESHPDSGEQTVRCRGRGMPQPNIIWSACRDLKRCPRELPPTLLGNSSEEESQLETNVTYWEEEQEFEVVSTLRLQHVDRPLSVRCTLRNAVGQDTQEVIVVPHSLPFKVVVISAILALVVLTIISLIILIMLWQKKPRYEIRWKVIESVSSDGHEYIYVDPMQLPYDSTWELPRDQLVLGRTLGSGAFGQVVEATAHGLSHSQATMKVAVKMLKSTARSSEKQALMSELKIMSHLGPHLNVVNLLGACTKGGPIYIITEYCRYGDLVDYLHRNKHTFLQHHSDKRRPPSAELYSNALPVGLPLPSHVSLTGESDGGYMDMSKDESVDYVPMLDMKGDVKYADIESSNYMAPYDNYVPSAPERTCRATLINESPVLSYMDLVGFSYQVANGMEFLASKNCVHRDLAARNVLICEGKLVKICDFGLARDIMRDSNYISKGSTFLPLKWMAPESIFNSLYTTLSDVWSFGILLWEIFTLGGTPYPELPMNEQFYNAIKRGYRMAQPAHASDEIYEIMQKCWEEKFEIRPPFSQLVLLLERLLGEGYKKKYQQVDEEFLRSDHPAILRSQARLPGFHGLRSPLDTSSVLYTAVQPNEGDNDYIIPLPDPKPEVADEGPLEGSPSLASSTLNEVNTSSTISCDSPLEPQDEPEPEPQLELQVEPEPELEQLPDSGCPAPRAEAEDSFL
Sequence of Tyrosine-protein kinase FRK (Homo sapiens) (P42685 whole entry): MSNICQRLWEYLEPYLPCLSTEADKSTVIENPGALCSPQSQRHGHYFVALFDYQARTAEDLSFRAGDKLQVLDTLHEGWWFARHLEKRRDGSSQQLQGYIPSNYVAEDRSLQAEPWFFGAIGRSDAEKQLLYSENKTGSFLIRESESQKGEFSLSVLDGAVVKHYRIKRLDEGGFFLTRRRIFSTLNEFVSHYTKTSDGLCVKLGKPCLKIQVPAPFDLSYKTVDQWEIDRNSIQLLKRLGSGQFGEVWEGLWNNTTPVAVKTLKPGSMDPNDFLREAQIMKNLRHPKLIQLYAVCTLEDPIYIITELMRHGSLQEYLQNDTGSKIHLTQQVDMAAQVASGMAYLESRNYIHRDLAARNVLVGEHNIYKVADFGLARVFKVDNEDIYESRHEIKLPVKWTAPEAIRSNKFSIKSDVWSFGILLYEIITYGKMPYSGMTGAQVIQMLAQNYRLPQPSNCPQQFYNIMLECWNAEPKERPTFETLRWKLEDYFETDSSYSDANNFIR

For `COc1ccc2ncnc(Nc3ccc(OCc4ccccc4)cc3)c2c1`, the inhibition (as a rule, the change of the read-out against control, counted positive when it falls) in [1] was 7.02%; in experiment [2] it was 0.42%; in [3] it was 0.42%; in experiment [4] it was -1.91%; in experiment [5], 5.66%; in [6] it was 3.22%. The inhibition in [7] turned out to be 5.23%; in experiment [8] it was 0.54%; in [9], 7.26%; in experiment [10] it was 4.16%.
Take `NS(=O)(=O)c1ccc(-c2cc3ccncc3cc2OCc2ccccc2)cc1`: the inhibition came to 8.53% in [1]; 2% in experiment [2]; 1.07% in [3]; 7.81% in experiment [4]; 13.4% in experiment [5]; 2.04% in experiment [6]. The inhibition in experiment [7] was found to be 8.69%; in experiment [8], 2.23%; in [9] it was 5.47%; in [10], 5.72%.
For the molecule `COc1cc(/C=N/Nc2ncnc3c2cnn3C(C)C)ccc1O`, the inhibition in experiment [1] worked out at 45.1%; in experiment [2], 2.61%; in experiment [3] it was 1.87%; in [4], 8.31%; in [5] it was 21.9%; in experiment [6] it was 61.1%. The inhibition in experiment [7] was 85.4%; in [8], 14.1%; in [9], 53.9%; in experiment [10] it was 54%.
For the molecule `Nc1ccc(C#Cc2cncnc2Nc2ccc(OCc3cccc(F)c3)c(Cl)c2)cc1`, the inhibition was 3.64% in experiment [1]; 0.8% in experiment [2]; 1.06% in experiment [3]; -4.77% in [4]; 0.23% in experiment [5]; 6.12% in experiment [6]. The inhibition in [7] is 7.18%; in experiment [8], 9.98%; in experiment [9] it was 3.18%; in experiment [10], 2.75%.
On to `c1ccc(Nc2ncc(-c3ccccc3)o2)cc1`, for which the inhibition was 36% in experiment [1]; 3.95% in experiment [2]; 4.95% in [3]; 10.4% in experiment [4]; 14.3% in experiment [5]; 6.9% in experiment [6]. In addition, the inhibition in [7] was found to be 9.61%; in experiment [8], 2.13%; in experiment [9] it was 6.39%; in [10], 5.1%.
As for `CCS(=O)(=O)c1ccc(OC)c(Nc2ncc(-c3cccc(OC)c3)o2)c1`, the inhibition in experiment [1] stood at 74.8%; in experiment [2] it was 4.05%; in experiment [3], 26.9%; in experiment [4], 6.52%; in experiment [5], 10.9%; in experiment [6], 21.9%. For the same molecule, the inhibition in experiment [7] is 68.5%; in experiment [8] it was 7.11%; in [9] it was 44.1%; in experiment [10], 22.6%.
Take `COc1cc2ncn(-c3cc(OCc4ccccc4S(C)(=O)=O)c(C#N)s3)c2cc1OC`: the inhibition was 78.1% in experiment [1]; 3.38% in experiment [2]; 4.36% in [3]; 12% in experiment [4]; 25.6% in [5]; 18.2% in experiment [6]. The inhibition was 63.7% in [7], 11.3% in experiment [8], 53.6% in [9] and 23.2% in [10].
As for `Cc1nc(-c2ccccc2)n2nc(NCCCN3CCOCC3)ncc12`, the inhibition in experiment [1] is 5.95%; in experiment [2] it was 3.57%; in [3], 2.61%; in [4], 1.99%; in experiment [5], 10.1%; in experiment [6], 0.76%. In addition, the inhibition in [7] came to 6.88%; in [8], 2.64%; in experiment [9], 7.97%; in [10], 4.35%.
Consider `COc1cccc(-n2ncc3c(N/N=C/c4ccc(S(C)(=O)=O)cc4)ncnc32)c1`, for which the inhibition in [1] came out at 78.1%; in experiment [2] it was 0.47%; in experiment [3] it was 3.05%; in [4], 3.04%; in experiment [5], 5.9%; in experiment [6] it was 11.4%. For the same molecule, the inhibition was determined as 30.7% in experiment [7], 4.8% in [8], 8.24% in experiment [9] and 14.1% in experiment [10].
For the molecule `CCCN1CCCC(c2ccc(Nc3nc(Nc4cc(F)ccc4C(N)=O)c4cc[nH]c4n3)c(OC)c2)C1` (stereo not given), the inhibition was found to be 32.2% in [1]; 7.2% in experiment [2]; 20.5% in experiment [3]; 96% in experiment [4]; 97.7% in [5]; 8.63% in experiment [6]. Also, the inhibition in [7] was 20.9%; in experiment [8] it was 10.1%; in [9] it was 41.6%; in [10], 8.67%.
On to `OCc1ccc(-c2nc(-c3ccccn3)c(-c3ccc4c(c3)OCO4)[nH]2)cc1`, for which the inhibition in experiment [1] came out at 11%; in [2], 2.25%; in experiment [3] it was 2.05%; in experiment [4], 12%; in [5], 13.1%; in experiment [6] it was 4.72%. Also, the inhibition is 4.99% in experiment [7], 4.41% in [8], 1.05% in experiment [9] and 12.3% in experiment [10].
On to `COC(=O)Nc1nc2cc(Oc3ccc(NC(=O)Nc4cccc(Br)c4)cc3)ccc2[nH]1`, for which the inhibition in [1] is 35.9%; in [2], 2.82%; in [3], 1.12%; in experiment [4], 5.36%; in experiment [5], 9.53%; in experiment [6], 69.7%. Also, the inhibition in experiment [7] worked out at 80.6%; in [8], 37.5%; in [9] it was 66.5%; in [10], 66.4%.
For `COc1cc2ncnc(Nc3ccc(C)c(O)c3)c2cc1OC`, the inhibition in experiment [1] amounted to 76.6%; in experiment [2] it was 7.74%; in [3], 19.9%; in [4], 12.5%; in experiment [5], 18.9%; in [6], 83.6%. In addition, the inhibition in experiment [7] was found to be 89.4%; in experiment [8] it was 3.3%; in experiment [9], 11.3%; in experiment [10], 76.8%.
On to `CN(C)CCCn1c(-c2nonc2N)nc2cnccc21`, for which the inhibition is 11.6% in experiment [1]; 2.2% in [2]; 1.55% in experiment [3]; 9.44% in [4]; 4.55% in [5]; 7.25% in experiment [6]. Further, the inhibition amounted to 8.04% in [7], 1.93% in [8], 2.02% in experiment [9] and 2.47% in experiment [10].
Consider `NC(=O)c1sc(-n2cnc3ccccc32)cc1OCc1ccccc1Br`, for which the inhibition in [1] is 14.4%; in experiment [2] it was 2.57%; in experiment [3] it was 3.29%; in [4], 7.34%; in experiment [5], 6.52%; in experiment [6] it was 9.37%. Besides, the inhibition in experiment [7] amounted to 12.7%; in experiment [8] it was 3.43%; in [9], 5.79%; in [10], 5.9%.
On to `CS(=O)(=O)CCNCc1nc(-c2ccc3ncnc(Nc4ccc(OCc5cccc(C(F)(F)F)c5)cc4)c3c2)cs1`, for which the inhibition in experiment [1] was 10.1%; in [2] it was 1.71%; in experiment [3], 0.38%; in experiment [4], -1.25%; in [5], 2.41%; in experiment [6], 5.26%. The inhibition turned out to be 4.11% in [7], 2.89% in [8], 5.13% in experiment [9] and 7.97% in experiment [10].
In the case of `COc1cccc(-n2nc(C)c3c(N/N=C(\C)c4ccncc4)ncnc32)c1`, the inhibition in [1] is 5.79%; in [2], 0.1%; in experiment [3], -0.17%; in [4] it was 1.44%; in experiment [5] it was 8.6%; in [6], -0.76%. Moreover, the inhibition is 0.88% in experiment [7], 1.04% in experiment [8], 1.23% in [9] and 2.73% in experiment [10].

For the origin of these results see ChEMBL document CHEMBL1961873, “Compounds: GSK PKIS; Assays: Nanosyn kinase panel” (2012).
